Where “and” joins values, the source holds several entries; their conditions need not be identical. Equal values may be shown once. Calls of active or inactive are those of the source.
Key:
[1] = tested on: XIP peptide (Xip251-270) binding; test: XIP fragment 251-270 binding compounds – biochemical, small-molecule microarray, fluorescence 635/667 nm, 0.1 µg/mL protein, primary screen (AID 1182); settings: fluorescent protein binding, 635 nm, higher = more signal, called active from +8 up or from −8 down
XIP peptide (Xip251-270) = test: compounds binding XIP fragment 251-270 – biochemical, small-molecule microarray, fluorescence 635/667 nm, 0.5 µg/mL protein, primary screen (AID 1183); settings: fluorescence 635 nm, higher = more signal
[2] = blood-stage malaria parasite viability loss – strain 3D7, DAPI fluorescence, 100 nL, primary screen (AID 1184);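 note: parasites grown inside human red blood cells in medium with human serum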; settings: P. falciparum 3D7 growth, 3 d, higher = more signal
[3] = biological target: Homeobox protein Hox-A13 (Mus musculus) (UniProt Q62424); test: disruptors of Hoxa13 oligonucleotide interaction – biochemical, fluorescence polarization, labeled oligonucleotide, primary screen (AID 1185); settings: Hoxa13:DNA binding, 15 min, higher = more signal, called active from +8 up or from −8 down
Sequence of Homeobox protein Hox-A13 (Mus musculus) (Q62424 whole entry, looked up): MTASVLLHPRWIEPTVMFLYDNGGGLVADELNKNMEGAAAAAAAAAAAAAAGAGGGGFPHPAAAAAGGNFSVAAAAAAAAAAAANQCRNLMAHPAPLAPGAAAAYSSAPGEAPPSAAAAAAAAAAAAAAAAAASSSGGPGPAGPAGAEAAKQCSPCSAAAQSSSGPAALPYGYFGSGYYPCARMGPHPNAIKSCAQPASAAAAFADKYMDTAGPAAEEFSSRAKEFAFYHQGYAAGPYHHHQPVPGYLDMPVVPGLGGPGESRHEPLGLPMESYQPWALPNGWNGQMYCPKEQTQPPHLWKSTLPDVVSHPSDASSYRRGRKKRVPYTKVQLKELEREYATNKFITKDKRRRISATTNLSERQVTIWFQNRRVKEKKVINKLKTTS

| SMILES | composite z-score [1] | composite z-score (XIP peptide (Xip251-270)) | z-score [2] | z-score [3] |
| --- | --- | --- | --- | --- |
| CCCC[C@@H]1CN2[C@@H](CC[C@@H](C)[C@@H]2c2ccc(Br)cc2)C(=O)O1 | 0.177 (inactive) and 0.122 (inactive) | 0.712 and 0.647 | 0.524 and 0.888 | -3.5 (inactive) and -2.53 (inactive) |
| Cc1ccc(S(=O)(=O)OC[C@@H]2CN3[C@@H](CC[C@@H](C)[C@@H]3c3ccc(Br)cc3)C(=O)O2)cc1 | 0.589 (inactive) and -0.699 (inactive) | 0.432 and 0.299 | -0.17 and -0.013 | 0.16 (inactive) and 0.956 (inactive) |
| CC(C)=NO[C@@H](C)c1cc(-c2c(C)cc(C)cc2C)no1 | -0.386 (inactive) | 0.303 | -0.876 | 0.387 (inactive) |
| COC(=O)C1=C(C)N(Cc2ccccc2)[C@]23O[C@](C(=O)OC)(C(=O)N2[C@@H]1c1ccccc1)[C@H]1CCCC(=O)[C@H]13 | 0.472 (inactive) and 0.134 (inactive) | -0.0169 and 0.279 | 0.0733 and -0.727 | -4.3 (inactive) and 0.514 (inactive) |
| O=c1n(-c2ccccc2)c(=O)n2n1CC[C@@H]1C(=NOC[C@@H](O)COCc3ccco3)[C@H]3O[C@H]3[C@@H](O)[C@@H]12 | 0.0643 (inactive) and 0.158 (inactive) | 0.0433 and -0.0465 | -1.77 and -0.681 | -0.683 (inactive) and -1.44 (inactive) |
| C[C@@H]1CN2[C@@H](CC[C@@H](C)[C@@H]2c2ccc(Br)cc2)C(=O)O1 | -0.0537 (inactive) and -1.1 (inactive) | -0.252 and 0.581 | -0.218 and 0.559 | 0.101 (inactive) and -0.0592 (inactive) |
| CCN1C(=O)[C@H]2[C@H]3[C@H](O)[C@H](O)CC(=NOC[C@@H](O)COCc4ccco4)[C@@H]3CC[C@H]2C1=O | -0.24 (inactive) and 1.01 (inactive) | 0.232 and 0.595 | 0.0479 and -0.919 | -0.849 (inactive) and -2.85 (inactive) |
| COC(=O)C1=C(C)N(Cc2ccccc2)C2=C(C(=O)c3ccccc3)[C@H](c3ccccc3)[C@@](O)(C(=O)OC)C(=O)N2[C@@H]1c1ccccc1 | -0.149 (inactive) and -0.059 (inactive) | 0.675 and 0.323 | -0.467 and 0.501 | -1.74 (inactive) and -0.745 (inactive) |
| C[C@@H]1CC[C@H]2C(=O)O[C@H](CN=[N+]=[N-])CN2[C@H]1c1ccc(Br)cc1 | -0.036 (inactive) and -0.0365 (inactive) | 0.183 and 0.186 | -2.02 and -0.068 | -1.98 (inactive) and -3.31 (inactive) |
| CCOC(=O)NN=C1C[C@@H](O)[C@@H](O)[C@@H]2[C@@H]3C(=O)N(Cc4ccccc4)C(=O)[C@@H]3CC[C@@H]12 | -0.479 (inactive) | 0.0853 | -0.647 | -0.411 (inactive) |
| CO[C@H]1COC(=O)CC=C[C@@H](C)COC(=O)[C@@H](OCc2ccccc2)C=C[C@@H]1C | -0.147 (inactive) | -0.106 | 0.56 | -0.383 (inactive) |
| CO[C@@H]1C=CCC(=O)N2CCC[C@H]2C(=O)OC[C@H](C)C(=O)OC[C@H]1C | 0.28 (inactive) | 0.612 | 0.471 | -0.499 (inactive) |
| COC(=O)C1=C(C)N(Cc2ccccc2)C2=C(C(C)=O)C[C@@](O)(C(=O)OC)C(=O)N2[C@@H]1c1ccccc1 | 0.411 (inactive) and 1.64 (inactive) | -0.358 and 0.645 | 0.467 and 0.637 | -1.52 (inactive) and -2.36 (inactive) |
| COC(=O)C1=C(C)N(Cc2ccccc2)[C@]23O[C@](C(=O)OC)(C(=O)N2[C@@H]1c1ccccc1)[C@H]1C(=O)N(c2ccccc2)C(=O)[C@H]13 | 0.229 (inactive) and 0.555 (inactive) | -0.275 and -0.308 | -0.391 and 1.02 | -2.26 (inactive) and -1.88 (inactive) |
| CON(C)C(=O)c1nnc2c3ccccc3n(S(=O)(=O)c3ccc(C)cc3)c2n1 | 0.41 (inactive) and 0.536 (inactive) | 0.632 and 0.305 | -0.248 and -0.675 | -5.36 (inactive) and -5.11 (inactive) |
| CCN1C(=O)[C@H]2[C@H]3[C@H](O)[C@H](O)CC(=NOC)[C@@H]3CC[C@H]2C1=O | -0.397 (inactive) | 0.774 | 0.638 | 1.98 (inactive) |
| C#CCCCON=C1C[C@@H](O)[C@@H](O)[C@@H]2[C@@H]3C(=O)N(C4CCCCC4)C(=O)[C@@H]3CC[C@H]12 | 0.57 (inactive) | 0.545 | 1.43 | 0.504 (inactive) |

— PubChem BioAssay
